Assay results taken from the supplement of paper PMC10338343.
± gives the standard deviation. Over roughly 8,200 sequences, “pre-steady-state target cleavage rate” has its median near 0.024; the highest 2% begin near 1.3. The sample holds the highest values, similar sequences and a random draw of the others, so the mix is not that of the screen.

System: MIWI (PIWIL1) piRISC loaded with L1MC piRNA (30 nt)
Experiment: pre-steady-state target cleavage rate (min^-1); MIWI and MILI are mouse PIWI proteins and EfPiwi is from a freshwater sponge; tags in brackets are library labels; higher = faster piRNA-guided slicing of the target
Conditions: guide: L1MC piRNA 5'p-UAACUAAAUACUAUGCAAGCUGUAGGUCCU
Experimental: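 Cleave-'n-Seq: a library of target RNAs (target site embedded in constant flanks, ACAGCATTCCGCGTTAGTGATATCCG... 5' flank; DNA-blocked outside the site) at 0.1 nM was incubated with 1 nM active mouse MILI or MIWI piRISC (synthetic 5'-monophosphorylated piRNA guide) with or without 500 nM mouse GTSF1 at 33 °C for 1 min to 16 h. Uncleaved targets were sequenced and normalised to non-target controls, and the pooled three trials were fitted to a burst-and-steady-state model to give the pre-steady-state cleavage rate (min^-1; k3 is constrained to at most 1e-4). Sequence is the target site only; target names encode pairing extent (gX:gY) and contiguous / 1-mismatch / 2-mismatch / bulge geometry. Fits with R² ≤ 0 are excluded.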

[1] = auxiliary factor: 500 nM mouse GTSF1
[2] = auxiliary factor: none (no GTSF1)

| Sequence | pre-steady-state target cleavage rate [1] | pre-steady-state target cleavage rate [2] |
| --- | --- | --- |
| UCCUCCAACAGCUUGCAUAGUAUUUACUUA | 0.267 ± 0.026 | 0.0243 ± 0.0038 |
| UCCUGGUUCAGCUUGCAUUGUAUUUAGUUA | 0.61 ± 0.028 | 0.0343 ± 0.01 |
| UCCACCUACAGCUUGAAUAGUAUUUAGUUA | 1.01 ± 0.035 | 0.0277 ± 0.0053 |
| UGGACCUCAGCUUGCAUAGUAUUUAGUUA | 1.43 ± 0.094 | 0.055 ± 0.011 |
| UGCACCUACACCUUGCAUAGUAUUUAGUUA | 0.967 ± 0.059 | 0.0415 ± 0.0067 |
| UCGACCAACAGCUUGCAUAGUAUUUAGUUA | 1.62 ± 0.054 | 0.0825 ± 0.014 |
| AGGACCUACAGCUUGCAUGGUAUUUAGUUA | 1.35 ± 0.073 | 0.0615 ± 0.012 |
| UCGACCUACAGCUUGCAUAGUAUUAUGUAA | 0.228 ± 0.057 |  |
| UGGACCUACAGCUUGCAUAGUAUUUAGUUG [g2:g29:cont:t1G] | 0.456 ± 0.037 | 0.0555 ± 0.01 |
| UCCUGCUACAGCUUGCUUAGUAUUUAGUAA | 0.279 ± 0.023 | 0.0083 ± 0.002 |
| UCGACCAACAGCUUGCAAAGUAUUUAGUUA | 1.29 ± 0.043 | 0.0448 ± 0.01 |
| UCGACCUACACCUUGCAUAGUAUUUAGUUA | 1.15 ± 0.046 | 0.0525 ± 0.008 |
| AGGACCUACAGUUGCAUAGUAUUUAGUUA | 0.988 ± 0.07 | 0.0102 ± 0.0034 |
| AGGACUACAGCUUGCAUAGUAUUUAGUUA | 1.24 ± 0.066 | 0.0945 ± 0.016 |
| UCGAGCCUACAGCUUGCAUAGUAUUUAGUUA | 1.46 ± 0.074 | 0.0844 ± 0.016 |
| UCCUGGAUCAGCUUGCUUAGUAUUUAGAAA | 0.116 ± 0.021 | 0.00482 ± 0.0028 |
| UGCUCCUACAGCUUGCAUAGUAUUUAGUAA | 1.07 ± 0.045 | 0.0382 ± 0.0079 |
| UCGACGAUCAGCUUGCAUAGUAUUUAGUUA | 1.6 ± 0.047 | 0.0826 ± 0.017 |
| UGGACCUACAGCUUGCAUAGUAUUUAGUUA [g2:g29:cont:t1A] | 1.61 ± 0.09 | 0.0718 ± 0.013 |

| Sequence | pre-steady-state target cleavage rate [1] | pre-steady-state target cleavage rate [2] |
| --- | --- | --- |
| UCGACCUACAGCUUCCAUAGUAAUUAGUUA | 0.0526 ± 0.017 |  |
| UGGAGCUACAGCUUGCAUUGUAUUUAGUUA | 0.934 ± 0.038 | 0.0337 ± 0.0068 |
| UCCACCUACACCUUGCAUAGUAUUUACAAA | 0.309 ± 0.053 | 0.00355 ± 0.0022 |
| UCGACCUACAGCUUGCUUAGUAUUUAGUUA | 1.66 ± 0.074 | 0.0474 ± 0.01 |
| AGGAGGUACAGCUUGCAUAGUAUUUAGUAA | 0.803 ± 0.079 | 0.0437 ± 0.0095 |
| UCCUGGAUGUCGUUAGCAUAGUAUUUAGUUA | 0.0102 ± 0.0036 |  |
| UCGACCUACAGCAAGCAUAGUAUUUAGAAA | 0.349 ± 0.041 |  |
| UCCUCCUACAGCUUGCGUAGUAUUUAGUUA | 1.55 ± 0.078 | 0.0225 ± 0.0064 |
| UCCUCCUACGCUUGCAUAGUAUUUAGUUA | 1.24 ± 0.045 | 0.0478 ± 0.0094 |
| UCGACCUACUAGCUUGCAUAGUAUUUAGUUA | 0.784 ± 0.042 | 0.0512 ± 0.01 |
| UGGACCUACAGCGUUGCAUAGUAUUUAGUUA | 1.33 ± 0.11 | 0.0647 ± 0.013 |
| AGGAUCUACAGCUUGCAUAGUAUUUAGUUA | 1.7 ± 0.059 | 0.105 ± 0.017 |
| AGCGACCUACAGCUUGCAUAGUAUUUAGUUA | 1.37 ± 0.049 | 0.112 ± 0.019 |
| AGGACCUACACUUGCAUAGUAUUUAGUUA | 1.15 ± 0.043 | 0.0736 ± 0.016 |
| UCCUGGAUCAGCUUGCAUAGUAUUUAGUUG [g2:g22:cont:t1G] | 1.05 ± 0.12 | 0.0362 ± 0.0084 |
| AGGACCUUCAGCUUGCUUAGUAUUUAGUUA | 1.44 ± 0.055 | 0.0546 ± 0.01 |
| AGGACCUACAGCUUGCAUAGUAUUUAGUUU [g2:g30:cont:t1U] | 1.64 ± 0.079 | 0.165 ± 0.036 |
| AGGACCUAGCAGCUUGCAUAGUAUUUAGUUA | 1.21 ± 0.073 | 0.0735 ± 0.015 |
| UCGACGCUACAGCUUGCAUAGUAUUUAGUUA | 1.27 ± 0.063 | 0.094 ± 0.022 |
